CYP2C19 inhib = human CYP2C19 inhibition | inhibition, % at 5 µM | AID 778 | 96,000 tested, 21% active | CYP2C19 Supersomes, luciferin-H EGE luminescence, 30 min | P33261;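 active = CYP2C19 inhibition above a set limit at 5 µM in the primary screen, cut at about 50% in these data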;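 also: plate controls were negative control wells for no effect and 2.5 mM tranylcypromine positive control for full effect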
Cav32 inh = human Cav3.2 channel inhibition, primary screen; O95180; Cav3.2-expressing cells, Fluo-4 calcium fluorescence FDSS; hits give low values; B-score at 10 µM; 100,000 tested, 4% active;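 active = single-dose well whose peak fluorescence ratio is a statistical outlier from its plate by either plate-standardised score or position-corrected B-score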
CYP2C9 activ = increases human cytochrome P450 2C9 activity | P11712 | recombinant CYP2C9, luciferin-H conversion, luminescence; hits give high values; factor 1 = untreated enzyme, 0 = blocked | activation factor at 5 µM | 96,000 tested, 1.4% active;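 active = activation factor of 2 or more for CYP2C9 at a 5 µM dose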;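 also: 0 = sulfaphenazole-blocked wells and 1 = vehicle-only wells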
Target sequence (P11712 whole entry, looked up): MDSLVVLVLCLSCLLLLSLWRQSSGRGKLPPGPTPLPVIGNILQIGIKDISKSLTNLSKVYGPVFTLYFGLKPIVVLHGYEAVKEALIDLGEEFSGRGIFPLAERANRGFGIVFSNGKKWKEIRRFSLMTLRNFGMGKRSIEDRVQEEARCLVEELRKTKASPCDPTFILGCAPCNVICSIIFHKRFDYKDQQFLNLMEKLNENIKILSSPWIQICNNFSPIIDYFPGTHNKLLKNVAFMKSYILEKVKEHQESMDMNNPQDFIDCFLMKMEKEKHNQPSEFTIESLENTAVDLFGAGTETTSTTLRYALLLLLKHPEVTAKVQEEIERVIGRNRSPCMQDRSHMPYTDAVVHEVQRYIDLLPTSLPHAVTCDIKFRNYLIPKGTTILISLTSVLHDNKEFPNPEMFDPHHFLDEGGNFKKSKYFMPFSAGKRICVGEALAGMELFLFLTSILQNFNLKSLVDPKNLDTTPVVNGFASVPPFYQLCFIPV
CYP2C19 act = cytochrome P450 2C19 (human) activation | P33261 | recombinant CYP2C19, luciferin-H EGE luminescence; hits give high values; 0 = fully inhibited enzyme, 1 = untreated enzyme | activation factor at 5 µM | 96,000 tested, under 10 active;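 active = activation factor of at least 2 at 5 µM in the primary screen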;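 also: 0 = wells with 2.5 mM tranylcypromine and 1 = vehicle-only wells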
CYP2C9 inhib = inhibitors of human CYP2C9; P11712; CYP2C9 Supersomes, luciferin-H conversion, luminescence; inhibition, % at 5 µM; 96,000 tested, 20% active; AID 777;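 active = blocking of liver enzyme CYP2C9 beyond about 50% at 5 µM, limit read from the data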
An asterisk follows results filed as active; . = no result given. Rows were chosen to be rich in hits. Some 27% of all compounds tested hit in one or more screens of this group.

SMILES	CYP2C19 inhib	Cav32 inh	CYP2C9 activ	CYP2C19 act	CYP2C9 inhib
CC1CN(S(=O)(=O)c2ccc(Cl)c(S(=O)(=O)N3CC(C)OC(C)C3)c2)CC(C)O1 (stereo unspecified)	8	0.84	0.9	0.9	8
Cc1ccc2c(c1)CCCN2C(=O)c1cc2ccccc2oc1=O	41	-0.47	2.8*	0.6	-176
CCO[C@H]1OC(C(=O)N2CCOCC2)=C[C@@H](C)[C@@H]1CCCO	.	0.36	.	.	.
Nc1nc(OCC(F)(F)F)cc(Oc2ccccc2F)n1	59*	-0.54	0.9	0.4	14
O=S(=O)(c1ccc2c(c1)OCCO2)N1CCC(n2cnc3cc(F)ccc32)CC1	78*	-1.1	0.6	0.2	43
COc1ccc(S(=O)(=O)N[C@H](C(=O)O)C(C)C)cc1	-16	0.24	1.1	1.2	-10
O=C1CC(c2c[nH]c3ccccc23)C(=O)N1c1ccccc1 (stereo unspecified)	.	-0.37	.	.	.
Cc1ccc(C(C(=O)NC2CCCCC2)N(CCC(C)C)C(=O)CNC(=O)c2ccco2)o1 (stereo unspecified)	53*	-4.7*	0.7	0.5	34
CC1Cc2cc(/C(O)=C3/C(=O)C(=O)N(Cc4ccco4)C3c3cccs3)ccc2O1 (stereo unspecified)	-9	-0.98	1	1.1	-2
COc1ccc2c(c1)C(=O)[C@@H](OC(=O)NCc1ccc3c(c1)OCO3)[C@H](c1ccc(OC)c(Br)c1)O2	.	-0.27	.	.	.
Cc1nc2scc(-c3cccs3)c2c(=O)o1	80*	-0.32	0.5	0.2	55*
CCCCn1c(SCC(=O)NCc2ccccc2)nc2ccc(N3CCOCC3)cc2c1=O	34	-0.19	0.3	0.7	74*
C(=N\N1CCN(Cc2ccccc2)CC1)/c1cccs1	60*	0.0018	0.9	0.4	13
Cc1cc(C(=O)CC#N)c(C)n1-c1ccc(OC(F)F)cc1	91*	-1.2	0.2	0.1	79*
CCOC(=O)C1C(=O)C(C(=O)OCC)C(c2cccnc2)NC1c1cccnc1 (stereo unspecified)	33	0.17	0.8	0.7	22
CCCNC(=O)c1ccccc1NC(=O)Nc1ccccc1C	51*	-0.93	0.8	0.5	24
CC(CC(=O)NCc1cccnc1)c1ccccc1 (stereo unspecified)	.	1.1	.	.	.
COc1ccccc1N1CCN(S(=O)(=O)/C=C/c2ccccc2)CC1	100*	-2.7	0.3	0	66*
CCCCN1CC[C@H]2C=CC[C@@H](C(=O)N3CCOCC3)[C@H]2C1=O	.	0.51	.	.	.
O=S(=O)(c1ccc(N2CCN(c3ccc(F)cc3)CC2)cc1)N1CCCC1	1	-1.8	0.9	1	7
CN(C(=O)N1CCN(c2ccccn2)CC1)c1ccccc1	43	0.44	0.7	0.6	34
O=C(COc1ccc(Br)cc1CO)Nc1ccccc1	89*	-0.68	0.3	0.1	71*
CS(=O)(=O)Nc1ccccc1C(=O)c1ccccc1	61*	0.58	1.2	0.4	-19
COc1cc(OC)c(NC(=O)CCc2nc(-c3cccs3)no2)cc1Cl	92*	-1.9	0.4	0.1	62*
Cc1ccc(C2(C)NC(=O)N(CC(=O)NCCC3=CCCCC3)C2=O)cc1 (stereo unspecified)	22	-2.3	0.7	0.8	33
SMILES	CYP2C19 inhib	Cav32 inh	CYP2C9 activ	CYP2C19 act	CYP2C9 inhib
COc1ccccc1NC(=O)CSc1nnc(C)n1CCc1ccccc1	41	0.46	0.5	0.6	53*
O=C(Cn1nc(Cc2ccncc2)c2ccccc2c1=O)N1CCc2ccccc2C1	88*	.	0.2	0.1	80*
c1ccc2oc(-c3ccc(Nc4nc(N5CCCCC5)nc(N5CCOCC5)n4)cc3)nc2c1	4	.	0.8	1	18
CN(C)c1nc(Oc2ccc(=O)[nH]n2)nc(N2CCCCC2)n1	9	1.2	0.8	0.9	19
O=C(Nc1ccc(S(=O)(=O)N2CCCCCC2)cc1)C1CCCO1 (stereo unspecified)	16	1.4	0.6	0.8	38
O=C(c1ccccc1Oc1ccccc1)N1CCN(c2ccccc2)CC1	96*	-3.3	0	0	98*
Cc1c(C(=O)Nc2ccc(Cl)cc2)c2ccccn2c1C(=O)c1ccc([N+](=O)[O-])cc1	17	-7.1*	0.2	0.8	81*
CC(C)c1ccc(C(=O)CSc2n[nH]c(-c3ccncc3)n2)cc1	93*	2.3	0.1	0.1	94*
